Screening data: PubChem, several laboratories
Only some compounds are listed: those with a hit (about 5.2% of all), similar ones and a draw of the others.
NadD inh – inhibitors of S. aureus NadD, primary screen, biochemical, colorimetric, uHTS. 360,000 tested, 0.78% active. Nicotinate-nucleotide adenylyltransferase NadD (Staphylococcus aureus N315). purified NadD enzyme, colorimetric absorbance read-out. inhibition, % at 20 µM; in the data active means inhibition above about 26%
Vif imaging – HIV Vif self-association inhibitors, primary screen, imaging, HEK293T, single point; HEK293T cells, Vif self-association by quenched fluorescence, 24 h; inhibition, % at 7.49 µM; 340,000 tested, 0.35% active; in the data active means inhibition above about 50%, passing the limit was not always enough; inconclusive means no clear call, values can overlap the other calls; inactive means below about 31%
SMARCA2 activ – SMARCA2 (BRM) function activators, primary screen, cell-based, luminescence, high throughput; MG213 cells, MMTV-luciferase reporter, dexamethasone, overnight; activation, % at 9.1 µM; 370,000 tested, 1% active; in the data active means activation above about 7.8%;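 further: 0% = vehicle wells and 100% = reference activator wells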
esBAF inh – Bmi1 luciferase reporter increase in mESCs, primary screen, esBAF inhibitor project, mouse ES cells, Bmi1 luciferase knock-in, single point; 24 h; 100% = twice the neutral-well signal; reporter increase, % at 12.5 µM; 350,000 tested, 2% active; in the data active means activation above about 40%; inconclusive means no clear call, values can overlap the other calls;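 further: 0% = median of the plate's neutral control wells and 100% = double that signal; a rise in the Bmi1 reporter signal indicates esBAF inhibition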
SKN-1 block – suppressors of acrylamide-induced Pgst-4::GFP reporter in worms, primary screen, SKN-1 inhibitor project, whole organism, uHTS, GFP/RFP fluorescence ratio, strain VP596 | 360,000 tested, 0.49% active | inhibition, % at 21.8 µM | C. elegans VP596 Pgst-4::GFP/RFP ratio, 24 h;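 active means interference check ratio from 0.5 to 1.5 plus GFP to RFP signal ratio inhibition reaching or exceeding a fixed threshold, cut at about 30% in these data, passing the limit was not always enough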
NR3A LBD binder – binders of NR3A ligand-binding domain, primary screen, biophysical, differential scanning fluorimetry, uHTS; AID 1259313, 2017; Tm shift relative to glycine control, % at 25 µM; 340,000 tested, 2.5% active; Glutamate receptor ionotropic, NMDA 3A (GRIN3A) ligand-binding domain; NR3A LBD differential scanning fluorimetry, Tm shift; 0% = protein alone, 100% = glycine-bound protein;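 active means melting temperature shift of at least 10% of the positive control shift, at one fixed dose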
SMARCA2 act conf – SMARCA2 (BRM) function activators, confirmation, cell-based, luminescence, triplicate | shares compounds with SMARCA2 activ | MG213 cells, MMTV-luciferase with dexamethasone, overnight; MG213 cells expressing E1A, Rb sequestered; DMSO wells 0%, reference activator 100% | activation, % at 9.1 µM | 3,500 tested, 30% active | AID 652260, 2013;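 active means activation above its plate's cutoff, the mean activation of tested wells plus 3 SD, cut at about 7.9% in these data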
GAL4-VP16 Luc – GAL4-VP16 luciferase reporter activation, counter-screen for SMARCA2 (BRM) activator project, cell-based, pG5luc, luminescence, high throughput; shares compounds with SMARCA2 activ; HEK293 GAL4-VP16 pG5luc reporter; scaled: DMSO wells 0%, SAHA wells 100%; activation, % at 9.1 µM; 3,500 tested, 41% active;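 active means activation above the solvent-only control well mean plus 3 SD, averaged across control plates, cut at about 5.2% in these data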
An asterisk follows results filed as active; ? = inconclusive; / = not tested or not shown.

SMILES | NadD inh | Vif imaging | SMARCA2 activ | esBAF inh | SKN-1 block | NR3A LBD binder | SMARCA2 act conf | GAL4-VP16 Luc
C/C(=N\NC(N)=S)c1ccccc1 | 1 | 3 | 8.0* | / | -1 | -1 | 0 | 0
O=C(COc1ccc2ccccc2c1)NCC(=O)N/N=C/c1ccco1 | -1 | -6 | -1 | -11 | 0 | -1 | / | /
O=C(/C=C/c1ccc(-c2ccccc2)o1)c1ccccc1 | 7 | -7 | 12* | / | 7 | -8 | 21* | 5
CCc1nnc(NS(=O)(=O)c2ccc(N3C(=O)c4ccccc4C3=O)cc2)s1 | -1 | 1 | 11* | / | -1 | -1 | -2 | 2
O=C(Nc1ccc2oc(=O)ccc2c1)c1ccco1 | -4 | 23 | 8.3* | 39 | 11 | -21 | 2 | 3
O=C1N/C(=C/c2ccc(N3CCOCC3)o2)C(=O)N1c1ccccc1 | 5 | / | 14* | 27 | 7 | 2 | 3 | 2
CCCNC(=O)N(C)C[C@@H]1Oc2ncc(C#CC3(O)CCCC3)cc2C(=O)N([C@H](C)CO)C[C@H]1C | / | / | / | 2 | / | / | / | /
C(=N\Nc1ccccc1)/c1nc2ccccc2s1 | -7 | -18 | 10* | / | 9 | 2 | 6 | 9.0*
Cc1cc(C)cc(NC(=O)C2CCCN(c3ncccn3)C2)c1 (centres undefined) | -8 | 18 | -1 | -2 | 6 | 1 | / | /
CC1CCN(c2nc3ccc(C(=O)NCCCN4CCCCC4C)cc3s2)CC1 (centres undefined) | -5 | 9 | 8.1* | 72* | 6 | -2 | 15* | 15*
Cc1cc(C)nc(NC(=O)/C=C/c2cccs2)c1 | -2 | -5 | 8.8* | 81* | 5 | 2 | 6 | 9.9*
O=Cc1ccc(-c2cccs2)s1 | -3 | -10 | 1 | / | -1 | -1 | / | /
COC(=O)c1sc(S(=O)(=O)Nc2c(C)nn(C)c2C)c(C(=O)OC)c1C | 1 | 4 | 0 | -2 | 17 | -1 | / | /
O=C(OCc1c(-c2ccccc2)ncc2ccccc12)N1CCOCC1 | -3 | -14 | 9.6* | 57* | 10 | 0 | 7 | 2
CCNC(=O)C[C@H]1CC[C@H]2[C@@H](COC[C@H](O)CN2C(=O)Nc2cccc(OC)c2)O1 | / | / | / | 5 | / | / | / | /
COc1ccc(/C=N/Nc2cc(C)nc3ccc(Br)cc23)cc1 | 9 | -4 | 9.4* | -43 | 24 | -5 | 4 | 1
CNC[C@H]1Oc2cc(C#CC3(O)CCCC3)ccc2S(=O)(=O)N([C@H](C)CO)C[C@H]1C | / | / | / | 3 | / | / | / | /
C[C@@H]1CN([C@@H](C)CO)C(=O)c2cc(NS(=O)(=O)c3ccc(Cl)cc3)ccc2O[C@@H]1CN(C)S(=O)(=O)c1cn(C)cn1 | / | / | / | 2 | / | / | / | /
O=C(O)c1[nH]c2ccccc2c1C(c1c(F)cccc1Cl)c1c(C(=O)O)[nH]c2ccccc12 | 1 | -1 | 0 | -2 | -12 | 3 | / | /
Oc1ccccc1CNc1cnc2ccccc2c1 | 4 | -1 | 11* | 54* | -4 | -23 | 9.5* | 8.8*
O=C(COc1ccc(-n2cnnn2)cc1)Nc1cccc(Cl)c1Cl | 2 | -2 | 8.1* | -5 | -2 | -1 | 1 | 1
COc1ccc(C2C(C(=O)N3CCN(c4ccccn4)CC3)CCC(=O)N2c2cc(OC)c(OC)c(OC)c2)cc1 (centres undefined) | 1 | 2 | 8.0* | 5 | -7 | -2 | 0 | 2
